HCMV inh – inhibitors of human cytomegalovirus; HFF cells, HCMV-luciferase reporter, 72 h; active compounds read low; activity change, negative = inhibition, % at 57.5 µM; 4.5% of 410,000 active; AID 1259415; in the data active = activity change below about -60%; inconclusive = no clear call, values can overlap the other calls; inactive = above about -39%
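Compounds were evaluated in HFFs infected with an HCMV luciferase reporter virus (MOI 1 PFU/cell). Luciferase in lysates collected 72 h post infection served as the replication measure.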
Marburg entry inh – blocks Marburg virus binding to or entry into cells. AID 540276. 1.8% of 300,000 active. Marburg virus pseudotyped entry inhibition, cell reporter. Potency, µM (series often up to 37.8 µM), for the others: at the top dose activity change, negative = inhibition, actives largely listed as inhibitors; calls by dose curve; tested in HEK293 cells; also: potency is read from the fitted curve at half-maximal effect
LASV entry inh – blocks Lassa virus binding to or entry into cells. Lassa virus pseudotype entry inhibition, cell reporter. AID 540256. Potency, µM (doses to about 37.9 µM), for the others: at the top dose activity change, negative = inhibition, usual class: inhibitors. 1.2% of 300,000 active; calls by dose curve; tested in HEK293 cells; also: potency is read from the fitted curve at half-maximal effect; nearly all actives have a fitted effect of over 50% in size
FMDV antiviral – foot and mouth disease virus antiviral activity; FMDV antiviral cell-based qHTS; Potency, µM (doses to about 57.9 µM), inactives show top-dose activity change, negative = inhibition, actives largely listed as inhibitors; 1.2% of 410,000 active; AID 1159524; calls by dose curve; tested in HEK293T cells; also: read-out not given here; potency is read from the fitted curve at half-maximal effect; nearly all actives have a fitted effect of over 45% in size
HCV inhibitor – HCV inhibition; Potency, µM (top dose mostly 41.8 µM), for the others: at the highest dose activity change, negative = inhibition, actives largely listed as inhibitors; AID 651820; 3.4% of 340,000 active; Huh7.5.1 HCVcc-Cre infection, luciferase reporter, 44 h; active = well fitted inhibition curve with a large enough effect; inconclusive = small, poorly fitted or top-dose-only effect, or another doubt; inactive = no such curve, though single readings can be large or run the other way; also: potency is read from the fitted curve at half-maximal effect
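Antiviral activity was scored by luciferase reporter output from cells infected with HCVcc-Cre (~0.5 moi) in presence of compound, 44 h infection period, cells seeded 1,000/well 4 h prior.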
The depositor's hits bear a star; ? = inconclusive; / = no result shown; [ ] = dose if it differs, or a comment. A selection: hits, their analogues and other compounds. The true share with any hit is near 7.9%. % is scaled to controls: 0 for no effect and ±100 for the full control effect.

SMILES	HCMV inh	Marburg entry inh	LASV entry inh	FMDV antiviral	HCV inhibitor
Cc1ccc(C)c(-c2csc(Nc3ncccn3)n2)c1	-34	/	/	9%	3%
COc1ccc(C(=O)[C@]2(C)C=C(c3ccc(OC)cc3)[C@H](C)C2)cc1	/	10%[14.2 µM]	/	/	/
O=S(=O)(c1ccccc1)N1CCN=C1SCc1ccc(Cl)c(Cl)c1	-74*	?	?	-24%	?
COc1ccc2c(-c3ccc(S(N)(=O)=O)cc3)c(-c3ccc(S(C)(=O)=O)cc3)sc2c1	-27	/	/	-5%	25µM*
CCOC(=O)c1[nH]c2c(c1Cc1ccccc1OC)C(=O)CC(c1ccccc1)C2 (configuration not stated)	-13	8%[46.1 µM]	-19%[46.1 µM]	3%	/
C=C(C(C)=O)C(O)C=Cc1ccco1 (configuration not stated)	/	3%[14.2 µM]	/	/	/
CCOC(=O)c1cc(-c2ccccc2)nn1Cc1ccccc1	59	?	-13%[46.1 µM]	50%	/
O=C(Nc1ccc(F)c(Cl)c1)c1ccc2c(=O)n3c(nc2c1)CCCCC3	-91*	?	?	-18%	10µM*
CCOC(=O)c1cc(CC)sc1NC(=O)c1ccc2c(c1)OCCO2	12	?	3%	-16%	?
COC(=O)c1cn(CCOc2ccccc2)c2ccccc12	105	-26%	?	-19%	13µM*
Cc1ccccc1N(CC(=O)NCc1ccco1)C(=O)CNS(=O)(=O)c1ccc(F)cc1	-33	-21%[46.1 µM]	/	25%	-4%
Cc1ccc(N2CN=C3SCC(=O)N3C2)cc1C	28	/	/	15%	12%
Cn1nnc2c[n+](CC(=O)c3ccc(Cl)cc3)cc(Br)c21	-96*	?	?	?	?
CC(=O)c1cccc(NC(=O)NC2CCCc3ccccc32)c1 (configuration not stated)	-70*	/	/	12%	?
COc1cc(NC(=O)C2=C(N3CCOCC3)/C(=C\c3ccc(Cl)cc3Cl)CC2)cc(OC)c1OC	25	?	?	14µM*	?
CN(CC(=O)Nc1ccc(N2CCOCC2)cc1)C(=O)c1cc(F)c(F)cc1Cl	-16	7%[46.1 µM]	18%	0%	-13%
CCCCOc1ccc(C(=O)N2CCCC2)cc1	110	?	?	24%	1%
COC(=O)c1cccc(NC(=O)c2onc3c2CCCC3)c1	138	9.2µM*	?	51%	3%
COCCNc1nc(NCc2ccccc2)nc2ccsc12	-61*	/	/	?	/
CCOC(=O)CCc1ccc(NC(=O)/C=C/c2ccc([N+](=O)[O-])o2)cc1	-15	?	7.1µM*	25µM*	?
O=c1c2c(nc3cc(-c4ccc(Br)cc4)[nH]n13)CCCC2	-29	?	?	12%	?
CCOc1ccccc1NC(=O)c1ccc(C(=O)Nc2ccccc2OCC)nc1	-64*	/	/	3%	-4%
Cc1ccc(/C=C/c2nc3ccccc3[nH]2)o1	110	?	?	-49%	13%
O=C1C(Nc2ccc(O)cc2)=C/C(=N/S(=O)(=O)c2cccs2)c2ccccc21	-99*	2.5µM*	3.5µM*	13µM*	3.5µM*
COc1ccc(N(CC(=O)Nc2ccc(C)cc2)S(=O)(=O)c2c(C)noc2C)cc1	-25	/	/	-23%	10%
SMILES	HCMV inh	Marburg entry inh	LASV entry inh	FMDV antiviral	HCV inhibitor
CC(C)(C)NC(=O)COC(=O)c1c2c(nc3ccccc13)CCC2	-20	-3%[46.1 µM]	-25%	-21%	?
COc1ccc(NC(=O)COc2cc(C)cc(C)c2)cc1S(=O)(=O)N1CCCCC1	-34	?	?	-29%	4µM*
Cc1cc(C)c2c(N)c3ccccc3nc2n1	-108*	?	-20%	-21%	?
Fc1ccc(Nc2nc(N3CCOCC3)nc(N3CCOCC3)n2)cc1Cl	-5	/	/	-22%	-16%
CCOc1ccc(NS(=O)(=O)c2c(C)nc3sccn3c2=O)cc1	-100*	/	/	-13%	0%
c1ccc2c(NCCCN3CCOCC3)c3ccccc3nc2c1	-102*	/	/	/	/
Cn1c2ccccc2c(=O)c2c(=O)n(C3CCCCCC3)c(C3CCCCC3)nc21	-26	-19%	-4%	25µM*	1%
CCOC(=O)c1c(C)n(-c2ccc(C)cc2)c2ccc(O)c(CN(C)C)c12	-88*	?	?	-17%	-7%
COc1cc(C2c3cc4c(cc3C(OC3OC5COC(C)O[C@@H]5C(O)C3O)C3COC(=O)C23)OCO4)cc(OC)c1O (some centres not stated)	/	/	/	2%	/
O=C(N/N=C/c1ccc(O)c(O)c1)c1ccc(-n2cnnn2)cc1	4	/	/	-5%	?
COc1ccccc1OCC(=O)Nc1nc(-c2ccc(S(=O)(=O)N3CCOCC3)cc2)cs1	-27	?	?	?	16µM*
Cc1cc(S(=O)(=O)Nc2ccc(-c3ccc(N4CCCCCC4)nn3)cc2)c(C)cc1Cl	-16	/	?	52%	/
O=C1NC(Cc2ccccc2)c2nc3ccccc3c(=O)n2-c2ccc(Cl)cc21 (configuration not stated)	15	/	/	/	12%
COCc1cc(C)nc(SCC(=O)Nc2cccc(C)c2C)c1C#N	?	-1%	-17%	/	?
COc1ccc(C2=Nc3ccccc3NC(=O)C2N(C(=O)c2cnc(C)cn2)c2ccc(N3CCOCC3)cc2)cc1 (configuration not stated)	23	/	/	17%	/
COc1ccc(OC)c2c1sc(=NC(=O)C1CC1)n2C	-5	/	/	-25%	14µM*
COc1cc2c(C#N)c(N3CCN(c4ccccc4OC)CC3)nc(N)c2c(N)n1	-28	?	11µM*	40µM*	?
CCc1nc(C)cc2c1sc1ccccc12	38	12%[46.1 µM]	17%	0%	?
CCCN1CCC(=O)N([C@H](CO)CC(C)C)CC1	-61*	/	/	-10%	42%

Compound activity from PubChem BioAssay.
